Measured values published in PubChem BioAssay (EPA / NIEHS).
Results filed as inconclusive are left out. Activity calls are given as the source filed them. The calls were made as follows: active = hit-call score of the fitted dose curve at least 0.9, where 1 is the maximum; inconclusive = response in the unintended direction; inactive = score below 0.9.

Experiments:
[1] = target: human Constitutive Androstane Receptor (CAR), NR1I3 (gene 9970) (UniProt Q14994); test: NVS_NR_hCAR_Antagonist: NovaScreen (NVS) Nuclear Receptor Binding Assay for human Constitutive Androstane Receptor Antagonism (CAR) (AID 2283344)
Outline: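 Cell-free TR-FRET binding read 1 h after dosing, antagonist mode; loss of signal versus DMSO baseline. Primary screen in duplicate at a single 25 uM; actives retested in concentration series.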

[2] = target: Estrogen receptor (Homo sapiens) (UniProt P03372); test: OT_ER_ERaERa_1440: Odyssey Thera (OT) 24-hour HEK293T Protein-Complementation Assay for Estrogen Receptor-alpha/-alpha Homodimer (AID 2283349);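 also: hits raise fluorescence above DMSO for agonists and antagonists alike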
Outline: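 HEK293T cells stably expressing the human ER alpha ligand-binding domain (aa 310-547) as a homodimer PCA were dosed for 24 hours. Fluorescence intensity was read by laser scanning cytometry, and gain of signal was fitted relative to DMSO vehicle.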

[3] = target: chimpanzee Androgen Receptor (AR), AR (gene 747460) (UniProt O97775); test: NVS_NR_cAR: NovaScreen (NVS) Nuclear Receptor Binding Assay for chimpanzee Androgen Receptor (AR) (AID 2283346);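 also: radioligand displacement from AR measured by scintillation counting in a cell-free assay; a loss of bound radioligand signal versus DMSO counts as binding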
Outline: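 Radioligand binding to chimpanzee AR expressed in Sf9/Sf21 cells, cell-free, measured 72 h after dosing by lysate-based scintillation counting. Loss of signal vs DMSO; initial duplicate screen at 25 uM, actives retested in concentration series.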

[4] = target: Bile acid receptor (Homo sapiens) (UniProt Q96RI1); test: NVS_NR_hFXR_Agonist: NovaScreen (NVS) Nuclear Receptor Binding Assay for human Farnesoid X Receptor Agonism (FXR) (AID 2283347)
Outline: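 Cell-free TR-FRET binding assay with extracted human FXR protein, agonist format, read 1 h after dosing. Primary screen at 25 uM single concentration in duplicate, actives retested in concentration series; gain of signal versus DMSO.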

[5] = target: Estrogen receptor (Homo sapiens) (UniProt P03372); test: NVS_NR_hER: NovaScreen (NVS) Nuclear Receptor Binding Assay for human Estrogen Receptor (ER) (AID 2283348)
Outline: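 Radioligand competitive displacement binding to estrogen receptor from MCF7 extract, cell-free; 18 h after dosing, scintillation read-out. Primary screen in duplicate at 25 uM; actives followed up in concentration series; loss of signal vs DMSO.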

Sequence of human Constitutive Androstane Receptor (CAR), NR1I3 (gene 9970) (Q14994 whole entry, looked up): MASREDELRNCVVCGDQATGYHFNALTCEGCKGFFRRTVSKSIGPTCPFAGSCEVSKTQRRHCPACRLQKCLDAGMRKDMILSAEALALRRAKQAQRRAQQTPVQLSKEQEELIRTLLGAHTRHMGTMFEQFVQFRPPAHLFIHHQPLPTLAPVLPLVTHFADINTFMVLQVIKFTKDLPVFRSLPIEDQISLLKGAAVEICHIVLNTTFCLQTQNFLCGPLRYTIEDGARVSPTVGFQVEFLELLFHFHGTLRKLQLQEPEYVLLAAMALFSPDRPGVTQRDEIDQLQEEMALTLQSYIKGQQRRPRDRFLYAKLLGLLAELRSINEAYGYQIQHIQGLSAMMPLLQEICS
Sequence of Estrogen receptor (Homo sapiens) (P03372 whole entry, looked up, the tested form may be a part): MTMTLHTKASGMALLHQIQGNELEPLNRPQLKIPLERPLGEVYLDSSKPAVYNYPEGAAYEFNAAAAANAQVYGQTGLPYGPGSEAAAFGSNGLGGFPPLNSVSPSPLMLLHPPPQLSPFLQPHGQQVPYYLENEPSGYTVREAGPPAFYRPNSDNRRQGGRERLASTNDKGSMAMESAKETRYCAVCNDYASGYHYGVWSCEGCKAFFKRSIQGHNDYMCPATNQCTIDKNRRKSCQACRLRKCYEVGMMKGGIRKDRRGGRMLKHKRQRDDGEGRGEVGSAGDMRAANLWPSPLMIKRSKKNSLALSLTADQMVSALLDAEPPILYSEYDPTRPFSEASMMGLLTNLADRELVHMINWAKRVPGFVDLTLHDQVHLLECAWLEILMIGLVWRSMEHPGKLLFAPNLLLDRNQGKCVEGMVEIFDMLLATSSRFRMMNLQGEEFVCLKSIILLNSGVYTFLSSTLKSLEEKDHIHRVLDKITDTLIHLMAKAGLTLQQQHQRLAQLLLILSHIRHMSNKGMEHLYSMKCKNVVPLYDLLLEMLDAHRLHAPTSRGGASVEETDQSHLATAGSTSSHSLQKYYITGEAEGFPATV
Sequence of chimpanzee Androgen Receptor (AR), AR (gene 747460) (O97775 whole entry, looked up): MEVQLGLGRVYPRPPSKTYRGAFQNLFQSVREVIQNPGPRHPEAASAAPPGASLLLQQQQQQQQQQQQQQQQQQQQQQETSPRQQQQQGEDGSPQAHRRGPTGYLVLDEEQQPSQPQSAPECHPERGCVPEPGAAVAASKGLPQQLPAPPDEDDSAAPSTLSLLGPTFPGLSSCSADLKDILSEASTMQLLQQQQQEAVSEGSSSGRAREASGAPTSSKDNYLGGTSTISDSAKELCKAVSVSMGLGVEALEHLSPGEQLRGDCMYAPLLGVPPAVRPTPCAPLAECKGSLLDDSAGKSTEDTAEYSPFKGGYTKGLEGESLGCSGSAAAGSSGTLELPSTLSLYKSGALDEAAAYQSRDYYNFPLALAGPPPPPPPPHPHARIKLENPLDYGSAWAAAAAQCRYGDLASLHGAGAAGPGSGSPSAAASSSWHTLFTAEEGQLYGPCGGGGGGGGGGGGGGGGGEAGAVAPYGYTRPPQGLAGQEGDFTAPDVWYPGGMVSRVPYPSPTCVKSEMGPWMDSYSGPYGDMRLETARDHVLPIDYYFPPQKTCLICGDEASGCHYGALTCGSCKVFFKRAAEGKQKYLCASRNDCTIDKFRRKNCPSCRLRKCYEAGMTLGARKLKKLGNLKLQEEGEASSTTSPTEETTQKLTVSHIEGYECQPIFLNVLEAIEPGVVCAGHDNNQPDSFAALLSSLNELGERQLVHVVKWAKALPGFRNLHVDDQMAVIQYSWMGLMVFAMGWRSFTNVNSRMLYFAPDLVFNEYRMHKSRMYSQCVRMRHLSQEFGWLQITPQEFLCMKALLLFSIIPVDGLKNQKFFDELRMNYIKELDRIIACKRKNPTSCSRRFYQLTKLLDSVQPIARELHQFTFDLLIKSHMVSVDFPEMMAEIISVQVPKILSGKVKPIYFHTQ
Sequence of Bile acid receptor (Homo sapiens) (Q96RI1 whole entry, looked up): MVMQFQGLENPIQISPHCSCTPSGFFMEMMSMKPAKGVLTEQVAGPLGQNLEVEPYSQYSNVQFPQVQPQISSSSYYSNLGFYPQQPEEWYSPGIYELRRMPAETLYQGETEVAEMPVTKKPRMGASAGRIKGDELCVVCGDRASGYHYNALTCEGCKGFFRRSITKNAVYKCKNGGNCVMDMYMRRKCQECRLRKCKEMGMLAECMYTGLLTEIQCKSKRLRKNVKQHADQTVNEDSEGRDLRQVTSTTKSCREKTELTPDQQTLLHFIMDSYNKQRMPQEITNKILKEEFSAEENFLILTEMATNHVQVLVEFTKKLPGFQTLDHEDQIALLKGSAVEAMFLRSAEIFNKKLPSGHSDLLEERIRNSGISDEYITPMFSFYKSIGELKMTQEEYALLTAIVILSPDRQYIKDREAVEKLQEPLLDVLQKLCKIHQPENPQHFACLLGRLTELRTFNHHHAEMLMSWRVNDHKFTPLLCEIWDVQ

O=[N+]([O-])c1cc(C(F)(F)F)c(Cl)c([N+](=O)[O-])c1Nc1ncc(C(F)(F)F)cc1Cl
outcome [1]: inactive | outcome [2]: inactive

CCCCSP(=O)(SCCCC)SCCCC
outcome [1]: inactive

CCC(=NOC/C=C/Cl)C1=C(O)CC(C2CCOCC2)CC1=O (stereo unspecified)
outcome [1]: inactive

CON=C(C(=O)OC)c1ccccc1CON=C(C)c1cccc(C(F)(F)F)c1
outcome [1]: inactive

CCCCN(CC)c1c([N+](=O)[O-])cc(C(F)(F)F)cc1[N+](=O)[O-]
outcome [1]: inactive

Nc1c(Cl)cc([N+](=O)[O-])cc1Cl
AC50 [3]: 15.4 µM (active) | outcome [4]: inactive | outcome [2]: inactive

COP(=O)(OC)SCn1c(=O)oc2cc(Cl)cnc21
outcome [5]: inactive | outcome [2]: inactive
